What was measured:
Format in all cases: functional
[1] = biological target: Solute carrier family 2, facilitated glucose transporter member 1 (Homo sapiens) (UniProt P11166); experiment: ST_JUDE_LEISH: Cytotoxicity at 2uM final concentration against transgenic Leishmania Mexicana promastigotes LmGLUT1 that are glucose transport deficient and complemented with the human glucose transporter GLUT1. Activity is measured by DNA content using SYBR green in vitro
[2] = biological target: Hexose transporter 1 (Plasmodium falciparum) (UniProt O97467); experiment: ST_JUDE_LEISH: Cytotoxicity at 2uM final concentration against transgenic Leishmania Mexicana promastigotes LmPfHT that are glucose transport deficient and complemented with the Plasmodium falciparum hexose transporter. Activity is measured by DNA content using SYBR green in vitro
[3] = biological target: Glucose transporter (Leishmania mexicana) (UniProt O61059); experiment: ST_JUDE_LEISH: Cytotoxicity at 2uM final concentration against transgenic Leishmania Mexicana promastigotes LmGT2 that are glucose transport deficient and complemented with the L. Mexicana glucose transporter 2. Activity is measured by DNA content using SYBR green in vitro

Solute carrier family 2, facilitated glucose transporter member 1 (Homo sapiens), sequence (P11166 whole entry): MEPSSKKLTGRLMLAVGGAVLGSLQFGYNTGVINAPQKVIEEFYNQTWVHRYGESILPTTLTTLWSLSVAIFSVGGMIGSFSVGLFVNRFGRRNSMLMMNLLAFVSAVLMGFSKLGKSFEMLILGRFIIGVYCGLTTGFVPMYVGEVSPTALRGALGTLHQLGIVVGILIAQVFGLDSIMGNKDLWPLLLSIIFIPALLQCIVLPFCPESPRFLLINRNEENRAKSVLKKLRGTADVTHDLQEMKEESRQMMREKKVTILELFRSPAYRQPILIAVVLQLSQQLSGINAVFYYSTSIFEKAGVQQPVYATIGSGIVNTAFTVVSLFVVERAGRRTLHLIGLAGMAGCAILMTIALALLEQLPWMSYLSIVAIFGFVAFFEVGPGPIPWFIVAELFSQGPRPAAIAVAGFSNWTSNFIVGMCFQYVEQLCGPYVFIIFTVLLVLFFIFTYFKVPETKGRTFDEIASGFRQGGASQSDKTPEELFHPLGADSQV

Structure (SMILES) | inhibition [1] [%] | inhibition [2] [%] | inhibition [3] [%]
N=C(N)c1ccc(Nc2nc(Nc3ccc(-c4ccccc4)cc3)ncc2[N+](=O)[O-])cc1 | 3.15 | 3.65 | 3.44
CC(=O)COc1c(C2CCN(CCCCNC(=O)c3ccc(-c4ccc(C(F)(F)F)cc4)cc3)CC2)ccc2c1CCCC2 | 0.29 | 5.93 | 0.59
Cc1nc(-c2nc(NCc3ccccn3)ncc2-c2ccsc2)sc1C | 6.64 | 5.22 | 5.82
Cc1ccc(NC(=O)c2ccc(NCCCN(C)Cc3ccccc3)c([N+](=O)[O-])c2)cc1F | 8.67 | 3.73 | 2.68
CCOc1cc(Cc2cnc(N)nc2N)cc(OCC)c1O | 1.1 | 1.86 | -1.21
CC(C)(O)CC(C)(C)c1cc(Cl)ccc1O | 6.46 | 5.76 | 4.82
COc1ccc(NC(=O)Nc2cccc(-c3ccc(-c4nc5cccc(C)c5[nH]4)s3)c2)cc1 | 6.52 | 5.29 | 3.22
Cc1ccc(S(=O)(=O)n2cc(-c3ccnc(N)c3)c3cc(Br)cnc32)cc1 | 4.4 | 4.2 | 1.4
Cc1cc(Nc2cccc(C#N)c2)nc(Nc2ccccc2C)n1 | 77.7 | 91.1 | 52.3
CN(C(=O)C1(c2ccc(Cl)cc2)CC1)C1CCN(CCCCCNC(=O)/C=C/c2ccc(Cl)c(Cl)c2)CC1 | 0.14 | -0.37 | 4.56
Cc1cc(-c2cccc3c(NC(=O)N4CCc5cc6nccc(N7CCN8CCC[C@H]8C7)c6cc54)cccc23)cc(C)n1 | 4.48 | 2.56 | 1.59
C#CCCC(=O)Nc1cccc(-c2cccc(-c3nc4cccc(C)c4[nH]3)c2)c1 | 3.2 | 1.23 | -1.87
COc1cc(C2CCCCC2)c(OC)cc1CC1c2cc(O)c(Cl)cc2CCN1C (stereo not drawn) | 3.83 | -0.22 | 12.9
CS(=O)(=O)N(c1ccccc1)c1cc(C(=O)N[C@@H](Cc2ccccc2)[C@H](O)CNC2CC2)cc(N2CCCC2=O)c1 | 4.45 | 5.62 | 4.38
COc1ccc(CCn2c(=N)c(C(=O)NCc3ccc(C)cc3)cc3c(=O)n4ccccc4nc32)cc1 | 3.94 | 3.72 | 3.95
O=c1cc(NCCCNCc2cccc(SC(F)(F)F)c2)[nH]c2ccccc12 | 3.33 | 3.61 | 3.15
C=CCN1C(=O)c2[nH]nc(-c3cc(C)c(C)cc3O)c2C1c1cccc(Br)c1 (stereo not drawn) | 2.03 | 1.25 | 1.27
Cc1ccc(/C=C/C(=O)N2CCC(CCN3CCC(c4c[nH]c5ccccc45)CC3)CC2)cc1C | 1.87 | 1.19 | 6.17

Structure (SMILES) | inhibition [1] [%] | inhibition [2] [%] | inhibition [3] [%]
Cc1cc(NC2CCN(CC3CCCCC3)C2)nc(Nc2ccc(Cl)cc2)n1 (stereo not drawn) | 3.89 | 3.7 | 2.63
O=C(NCCCCN1CCN(c2cccc3c2CCCC3)CC1)c1ccc(NC(=O)c2ccc(Cl)cc2)cc1 | 3.35 | 1.45 | 1.92
Clc1ccc(-c2cc(-c3csc(Nc4ccncc4)n3)on2)cc1 | 1.41 | 5.17 | 1.32
Cc1[nH]c(C)c(-c2ccc(-c3ccc(C(F)(F)F)cc3C(F)(F)F)nc2)c(=O)c1Br | -0.49 | -2.4 | 0.14
CCCCNC(=O)C(C)NC(=O)c1ccc(O)c(-c2ccc(Cl)c(Cl)c2)c1 (stereo not drawn) | -0.19 | -0.53 | 0.05
COc1ccc2[nH]c(C(=O)Nc3ccc4[nH]c(-c5ccccc5)nc4c3)cc2c1 | 4.44 | 2.1 | 0.82
COc1cc(NC(=O)/C=C/c2cccc3ccoc23)ccc1OCCN(C(C)C)C(C)C | 9.36 | 3.8 | 1.81
CC(C)CNCc1cccc(-c2cccc(CN(CCN(C)C)C(=O)Nc3ccccc3)c2)c1 | 2.46 | 4.17 | 0.55
Cc1ccc(-c2cccc3c(NC(=O)Nc4ccc5nccc(N6CCN(C)CC6)c5c4)cccc23)cn1 | 0.51 | 0.17 | 7.64
Cc1ccc(NC(=O)c2ccc(CN3CCCN(Cc4cccc(O)c4)CC3)cc2)cc1C | 0.9 | 0.45 | 4.65
COc1cc2c(cc1OC)C(C)(C)CN1Cc3c(c(CO)c(OC)c(OC)c3OC)CC21 (stereo not drawn) | 4.54 | 3.72 | 4.31
CC(=O)c1ccc(N2CCN(CCC3(c4ccc(Cl)c(Cl)c4)COCN(C(=O)c4ccccc4)C3)CC2)cc1 (stereo not drawn) | 4.7 | 1.18 | -0.21
CNCCNCc1ccc(-c2ccc(-c3nc4cc(C(F)(F)F)ccc4[nH]3)s2)cc1 | 2.21 | 0.84 | 0.73
O=C1C(c2ccccc2)=C(Nc2cccc(OC(F)(F)C(F)F)c2)c2ccccc21 | 5.8 | 4.03 | 1.33
O=C(Nc1ccc(Cl)c(Cl)c1)Nc1cc(C(F)(F)F)ccc1Cl | -0.56 | 1.37 | 1.28
CC1(C)CN(CCC2CCC(NC(=O)/C=C/c3ccc(F)cc3F)CC2)Cc2ccc(C#N)cc21 (stereo not drawn) | 2.36 | 1.97 | -1.19
Cc1nc(-c2nc(N3CCC(O)CC3)ncc2-c2ccsc2)sc1C | -1.86 | -1.39 | 0.38
O=C(c1ccc(Cl)cc1)N1CCCC(C(=O)N(Cc2nnc(-c3ccccc3Cl)o2)C2CC2)C1 (stereo not drawn) | 0.11 | 1.56 | -0.04
